According to the supplement of paper PMC8007513:
Structures can show the parent of a compound that is named as a salt. ± gives the standard error. Screen size: about 1,300 compounds; about 130 (10%) showed an effect of 50% or more. What follows is part of a selection rich in strong results, with near analogues and random picks from the rest.

Test system: Trichoderma virens ATCC 9645
Assay: growth yield (OD600) with compound + IPBC relative to untreated control; higher = less growth inhibition
Conditions: compound concentration: 100 uM, IPBC concentration: 200 ng/ml
Outline: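 Trichoderma virens ATCC 9645 spores from 7-day potato dextrose agar plates were suspended in potato dextrose broth at 15,000 spores ml^−1. Aliquots of 100 μl with library compounds at 100 μM final, with or without a co-applied biocide at 200 ng ml^−1, were grown in 96-well plates at 30 °C. OD600 was read at 40 h and 72 h on a BioTek EL800. Growth is expressed relative to the control without either agent, as means of duplicate screens.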

Structure (SMILES)	growth yield (40 h)	growth yield (72 h)
NC[C@H]1O[C@H](O[C@H]2[C@H](O[C@@H]3O[C@H](CO)[C@@H](O)[C@H]3O)[C@@H](O)[C@H](N)C[C@@H]2N)[C@H](N)[C@@H](O)[C@@H]1O [Ribostamycin sulfate salt] + CCCCNC(=O)OCC#CI [3-iodo-2-propynyl butylcarbamate (IPBC)]	91.5 ± 6.3%	96.1 ± 3.4%
CCN(CC)CC#CCOC(=O)C(O)(c1ccccc1)C1CCCCC1 (stereo not given) [Oxybutynin chloride] + CCCCNC(=O)OCC#CI [3-iodo-2-propynyl butylcarbamate (IPBC)]	74.18 ± 0.16%	88.52 ± 0.63%
C/C(=C(\CCOP(=O)(O)O)SC(=O)c1ccccc1)N(C=O)Cc1cnc(C)nc1N [Benfotiamine] + CCCCNC(=O)OCC#CI [3-iodo-2-propynyl butylcarbamate (IPBC)]	89.6 ± 4.1%	90.3 ± 3.7%
COC(=O)C1=C(C#N)NC(C)=C(C(=O)OC(C)C)C1c1cccc([N+](=O)[O-])c1 (stereo not given) [Nilvadipine] + CCCCNC(=O)OCC#CI [3-iodo-2-propynyl butylcarbamate (IPBC)]	107.2 ± 0.16%	102 ± 2.5%
CNCCC=C1c2ccccc2CCc2ccccc21 [Nortriptyline hydrochloride] + CCCCNC(=O)OCC#CI [3-iodo-2-propynyl butylcarbamate (IPBC)]	70.5 ± 2.2%	94.28 ± 0.73%
COc1cc(C)nc(-n2nc(C)cc2OC)n1 [Epirizole] + CCCCNC(=O)OCC#CI [3-iodo-2-propynyl butylcarbamate (IPBC)]	92.3 ± 7.5%	101 ± 6.2%
O=C1CN(/N=C/c2ccc(-c3ccc([N+](=O)[O-])cc3)o2)C(=O)N1 [Dantrolene sodium salt] + CCCCNC(=O)OCC#CI [3-iodo-2-propynyl butylcarbamate (IPBC)]	103 ± 3.8%	104 ± 3.1%
CCNC(=O)CCC/C=C\C[C@@H]1[C@@H](/C=C/[C@@H](O)CCc2ccccc2)[C@H](O)C[C@@H]1O [Bimatoprost] + CCCCNC(=O)OCC#CI [3-iodo-2-propynyl butylcarbamate (IPBC)]	94.5 ± 5.6%	95.4 ± 4.2%
CCn1cc(C(=O)O)c(=O)c2cnc(N3CCCC3)nc21 [Piromidic acid] + CCCCNC(=O)OCC#CI [3-iodo-2-propynyl butylcarbamate (IPBC)]	99.9 ± 14%	99.5 ± 5.3%
Cc1ccc(C(=O)c2cc(O)c(O)c([N+](=O)[O-])c2)cc1 [Tolcapone] + CCCCNC(=O)OCC#CI [3-iodo-2-propynyl butylcarbamate (IPBC)]	47.5 ± 3.3%	56 ± 2.7%
CN(c1nccc(=O)[nH]1)C1CCN(c2nc3ccccc3n2Cc2ccc(F)cc2)CC1 [Mizolastine] + CCCCNC(=O)OCC#CI [3-iodo-2-propynyl butylcarbamate (IPBC)]	70.2 ± 3.2%	88.1 ± 4.8%
CCOC(=O)OC(C)OC(=O)[C@@H]1N2C(=O)[C@@H](NC(=O)[C@H](N)c3ccccc3)[C@H]2SC1(C)C (stereo not given in full) [Bacampicillin hydrochloride] + CCCCNC(=O)OCC#CI [3-iodo-2-propynyl butylcarbamate (IPBC)]	89.1 ± 7.5%	92.3 ± 3.8%
CC(C(=O)O)c1ccc2c(c1)[nH]c1ccc(Cl)cc12 (stereo not given) [Carprofen] + CCCCNC(=O)OCC#CI [3-iodo-2-propynyl butylcarbamate (IPBC)]	33.2 ± 0.16%	68.3 ± 1.1%
CN(C)C/C=C(/c1ccc(Br)cc1)c1cccnc1 [Zimelidine dihydrochloride monohydrate] + CCCCNC(=O)OCC#CI [3-iodo-2-propynyl butylcarbamate (IPBC)]	77.8 ± 0.95%	93.5 ± 2.1%
Clc1ccc(Cn2c(CN3CCCC3)nc3ccccc32)cc1 [Clemizole hydrochloride] + CCCCNC(=O)OCC#CI [3-iodo-2-propynyl butylcarbamate (IPBC)]	73.5 ± 1.4%	98.5 ± 1.4%
Cn1c(=O)c2c(ncn2CC(=O)O)n(C)c1=O [Acefylline] + CCCCNC(=O)OCC#CI [3-iodo-2-propynyl butylcarbamate (IPBC)]	90.1 ± 2.1%	91.1 ± 2%
CCCCC(CC)CNC(=N)NC(=N)NCCCCCCNC(=N)NC(=N)NCC(CC)CCCC (stereo not given) [Alexidine dihydrochloride] + CCCCNC(=O)OCC#CI [3-iodo-2-propynyl butylcarbamate (IPBC)]	2.5415 ± 3.6e-15%	2.94 ± 0.21%
CCn1cc(C(=O)O)c(=O)c2ccc(C)nc21 [Nalidixic acid sodium salt] + CCCCNC(=O)OCC#CI [3-iodo-2-propynyl butylcarbamate (IPBC)]	49.2 ± 1.6%	100 ± 2.1%
Cc1cccn2c(=O)c(-c3nnn[nH]3)cnc12 [Pemirolast potassium] + CCCCNC(=O)OCC#CI [3-iodo-2-propynyl butylcarbamate (IPBC)]	72.7 ± 1.9%	84.4 ± 2%
Fc1ccc([C@@H]2CCNC[C@H]2COc2ccc3c(c2)OCO3)cc1 [Paroxetine Hydrochloride] + CCCCNC(=O)OCC#CI [3-iodo-2-propynyl butylcarbamate (IPBC)]	68 ± 4.8%	92.5 ± 2.5%

Structure (SMILES)	growth yield (40 h)	growth yield (72 h)
Nc1c(Br)cc(Br)cc1CN[C@H]1CC[C@H](O)CC1 [Ambroxol hydrochloride] + CCCCNC(=O)OCC#CI [3-iodo-2-propynyl butylcarbamate (IPBC)]	73.2 ± 2.1%	88.9 ± 2.5%
COc1ccc(C(CN(C)C)C2(O)CCCCC2)cc1 (stereo not given) [Venlafaxine] + CCCCNC(=O)OCC#CI [3-iodo-2-propynyl butylcarbamate (IPBC)]	85.6 ± 4.3%	89 ± 3%
CC(C)(C)NC[C@H](O)COc1cccc2c1CCCC2=O [(-) -Levobunolol hydrochloride] + CCCCNC(=O)OCC#CI [3-iodo-2-propynyl butylcarbamate (IPBC)]	97.8 ± 16%	99.2 ± 11%
CC(C)NCC(O)COc1ccc(CCOCC2CC2)cc1 (stereo not given) [Betaxolol hydrochloride] + CCCCNC(=O)OCC#CI [3-iodo-2-propynyl butylcarbamate (IPBC)]	90.2 ± 11%	99.4 ± 4.2%
C[C@@H](CN1CC(=O)NC(=O)C1)N1CC(=O)NC(=O)C1 [Dexrazoxane hydrochloride] + CCCCNC(=O)OCC#CI [3-iodo-2-propynyl butylcarbamate (IPBC)]	109.4 ± 0.48%	106 ± 4.2%
CCN(CC)C(=O)/C(C#N)=C/c1cc(O)c(O)c([N+](=O)[O-])c1 [Entacapone] + CCCCNC(=O)OCC#CI [3-iodo-2-propynyl butylcarbamate (IPBC)]	88 ± 0.64%	80.4 ± 1.4%
C=C[C@H]1CN2CC[C@H]1C[C@@H]2[C@@H](O)c1ccnc2ccc(OC)cc12 [Quinidine hydrochloride monohydrate] + CCCCNC(=O)OCC#CI [3-iodo-2-propynyl butylcarbamate (IPBC)]	77.7 ± 7.5%	89.8 ± 6.3%
CC(C)Cc1ccc([C@H](C)C(=O)O)cc1 [S-(+)-ibuprofen] + CCCCNC(=O)OCC#CI [3-iodo-2-propynyl butylcarbamate (IPBC)]	70.68 ± 0.16%	96.7 ± 1.7%
COc1ccc(CCN2CCC(Nc3nc4ccccc4n3Cc3ccc(F)cc3)CC2)cc1 [Astemizole] + CCCCNC(=O)OCC#CI [3-iodo-2-propynyl butylcarbamate (IPBC)]	5.08%	4.3 ± 0.32%
CC(=O)Oc1ccccc1C(=O)Oc1ccccc1C(=O)O [Acetylsalicylsalicylic acid] + CCCCNC(=O)OCC#CI [3-iodo-2-propynyl butylcarbamate (IPBC)]	85 ± 1.8%	89.7 ± 2.2%
Cc1cc(O)c(C(=O)N[C@@H](C(=O)N[C@@H]2C(=O)N3C(C(=O)O)=C(CSc4nnnn4C)CS[C@H]23)c2ccc(O)cc2)cn1 [Cefpiramide] + CCCCNC(=O)OCC#CI [3-iodo-2-propynyl butylcarbamate (IPBC)]	89.4 ± 2.7%	90.9 ± 1.4%
CCn1cc(C(=O)O)c(=O)c2cnc(N3CCNCC3)nc21 [Pipemidic acid] + CCCCNC(=O)OCC#CI [3-iodo-2-propynyl butylcarbamate (IPBC)]	85.1 ± 3.2%	90.1 ± 3%
NCC(CC(=O)O)c1ccc(Cl)cc1 (racemic) [Baclofen (R,S)] + CCCCNC(=O)OCC#CI [3-iodo-2-propynyl butylcarbamate (IPBC)]	96.1 ± 4%	96.8 ± 3.2%
CC(C(=O)O)c1ccc(C(=O)c2cccs2)cc1 (stereo not given) [Suprofen] + CCCCNC(=O)OCC#CI [3-iodo-2-propynyl butylcarbamate (IPBC)]	86.6 ± 14%	89.1 ± 8.6%
O=C(O)c1cccnc1 [Niacin] + CCCCNC(=O)OCC#CI [3-iodo-2-propynyl butylcarbamate (IPBC)]	105 ± 1.9%	102.8 ± 0.84%
O=C(O)CNC(=O)C(CS)Cc1ccccc1 (stereo not given) [Thiorphan] + CCCCNC(=O)OCC#CI [3-iodo-2-propynyl butylcarbamate (IPBC)]	88.16 ± 0.48%	90%
c1ccc(C2CN3CCSC3=N2)cc1 (stereo not given) [Tetramisole hydrochloride] + CCCCNC(=O)OCC#CI [3-iodo-2-propynyl butylcarbamate (IPBC)]	87.8 ± 9.1%	93.1 ± 4.8%
O=C(Oc1cccc2cccnc12)c1ccccc1 [Benzoxiquine] + CCCCNC(=O)OCC#CI [3-iodo-2-propynyl butylcarbamate (IPBC)]	36.4 ± 0.48%	65.5 ± 0.73%
O=C(c1ccc(F)cc1)C1CCN(CCn2c(=O)[nH]c3ccccc3c2=O)CC1 [Ketanserin tartrate hydrate] + CCCCNC(=O)OCC#CI [3-iodo-2-propynyl butylcarbamate (IPBC)]	98.5 ± 8.3%	101 ± 3.2%
Cc1nc2n(c(=O)c1CCN1CCC(c3noc4cc(F)ccc34)CC1)CCCC2O (stereo not given) [Paliperidone] + CCCCNC(=O)OCC#CI [3-iodo-2-propynyl butylcarbamate (IPBC)]	82.28 ± 0.32%	90.09 ± 0.32%
